Screening results (PubChem BioAssay)
Marburg entry inh – qHTS for inhibitors of binding or entry into cells for Marburg Virus; Potency, µM (series often up to 37.8 µM), actives largely listed as inhibitors; Marburg virus pseudotyped entry inhibition, cell reporter; AID 540276, 2011; 300,000 tested, 1.8% active; calls by dose curve; tested in HEK293 cells
Shiga toxin inh – A qHTS for Small Molecule Inhibitors of Shiga Toxin. Vero cells, Shiga toxin protein synthesis inhibition reporter. inhibition, % at 38.7 µM. 290,000 tested, 9.2% active; in the data active means inhibition mostly above about 28%, no sharp cut-off; inactive means mostly below about 43%
Cycloheximide cs – Cycloheximide Counterscreen for Small Molecule Inhibitors of Shiga Toxin; cell reporter, cycloheximide protein synthesis inhibition counterscreen; max response, %; 300,000 tested, 12% active; in the data active means max response mostly above about 13%, no sharp cut-off; inactive means mostly below about 14%; further: read at 38.3 µM for the half of the compounds with a filed dose
Lassa entry inh – qHTS for Inhibitors of binding or entry into cells for Lassa Virus. Lassa virus pseudotype entry inhibition, cell reporter. Potency, µM (series often up to 37.9 µM), usual class: inhibitors. 300,000 tested, 1.2% active. AID 540256, 2011; calls by dose curve; tested in HEK293 cells; further: nearly all actives have a fitted effect of over 50% in size
AMA1-RON2 inh – qHTS for Inhibitors of AMA1-RON; Towards Development of Antimalarial Drug Lead: Primary Screen. AlphaScreen AMA1-biotinylated RON2 peptide binding. Potency, µM (highest dose often 58.2 µM), hits mostly inhibitors. 360,000 tested, 0.2% active. Plasmodium falciparum AMA1 (3D7) - RON2 peptide interaction; active means well fitted inhibition curve with a large enough effect; inconclusive means small, poorly fitted or top-dose-only effect; inactive means no such curve, though single readings can be large or run the other way; further: nearly all actives have a fitted effect of over 45% in size
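AMA1 (3D7) with his tag at 25 nM final met compounds first, then biotinylated RON2 peptide at 25 nM; detection used donor plus acceptor beads, 10 µg/mL apiece, read by AlphaScreen after 30 min at room temperature.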
Of the large screens only hits and unclear results are named; the others gave an inactive call. The full list was thinned out, with hits kept by preference.

O=C(NCc1ccc(F)cc1)c1cc2ccccc2o1	Cycloheximide cs 14
CCOC(=O)C1(Cc2ccccc2C)CCCN(C(=O)c2ccc3nccnc3c2)C1 (centres undefined)	none
O=S(=O)(Nc1cccc(-c2ccc(N3CCCCCC3)nn2)c1)c1ccccc1F	Shiga toxin inh 110.2, Cycloheximide cs 31.8, Lassa entry inh inconclusive (no result: Marburg entry inh)
O=C(CSc1ccc(-c2ccc(F)cc2)nn1)N1CCOCC1	Marburg entry inh inconclusive, Cycloheximide cs 20
Cn1c(CCNC(=O)c2cc(COc3ccc(F)c(F)c3)on2)nc2ccccc21	Shiga toxin inh 73
CCOCCOC(=O)c1ccc(NC(=O)C2COc3ccccc3O2)cc1 (centres undefined)	Cycloheximide cs 22 (no result: Marburg entry inh, Lassa entry inh)
COc1ccc(/C=C2\NC(=S)N(CC3CCCO3)C2=O)c(OC)c1C (centres undefined)	none
CN(C(=S)NC(=O)c1ccc(F)cc1)C1CCCCC1	Cycloheximide cs 19.3 (no result: Marburg entry inh, Lassa entry inh)
Cc1cc2oc(=O)cc(-c3ccccc3)c2c(C)c1-c1ccoc1	none (no result: Marburg entry inh, Lassa entry inh, AMA1-RON2 inh)
Cn1cc(C(c2ccccc2OCC(=O)O)c2cn(C)c3ccccc23)c2ccccc21	Marburg entry inh inconclusive, Lassa entry inh inconclusive
O=c1cc(-c2ccc(O)c(O)c2)oc2cc(O[C@@H]3O[C@H](CO)[C@@H](O)[C@H](O)[C@H]3O)cc(O)c12	AMA1-RON2 inh inconclusive (no result: Marburg entry inh, Lassa entry inh)
C/C(N)=C(/C#N)C(=O)CSc1nnc(Nc2cccc(C)c2)s1	Shiga toxin inh 67.1, Cycloheximide cs 30.9, Lassa entry inh inconclusive
COc1cc(Cl)c(C)cc1NC(=O)c1cccc(OC)c1OC	Marburg entry inh inconclusive, Cycloheximide cs 30
Cc1c(C(=O)N2CCCCC2)oc2ccc(S(=O)(=O)N3CC(C)CC(C)C3)cc12 (centres undefined)	Marburg entry inh 11µM, Lassa entry inh inconclusive
CSCC[C@H](NC(=O)Cc1c(C)c2cc3c4c(oc3cc2oc1=O)CCCC4)C(=O)O	none (no result: Marburg entry inh, Lassa entry inh)
COc1ccc(Cc2nc(-c3ccccc3)no2)cc1	Marburg entry inh inconclusive, Shiga toxin inh 42, Cycloheximide cs 36
CC(C)OC(=O)CSc1nc2c(cc1C#N)CCCCC2	none (no result: Marburg entry inh, Lassa entry inh)
CCOC(=O)c1sc(NC(=O)C(OC(C)=O)c2ccccc2)nc1C (centres undefined)	Marburg entry inh inconclusive, Shiga toxin inh 39, Cycloheximide cs 25
COc1cc(N=c2c([N+](=O)[O-])nn(-c3ccc4c(c3)OCCO4)n2O)cc(OC)c1	Marburg entry inh inconclusive, Shiga toxin inh 19, Cycloheximide cs 29, Lassa entry inh inconclusive
O=C(Nc1ccc2c(c1)OCCO2)c1cccc(Cl)c1Cl	Shiga toxin inh 93, Cycloheximide cs 43 (no result: Marburg entry inh, Lassa entry inh)
CC(C)(C)c1cc(-c2csc(Nc3ccccc3)[n+]2Cc2ccc(C(=O)O)cc2)cc(C(C)(C)C)c1O	Marburg entry inh 11µM
CCCCOC(=O)c1[nH]c2c(c1C)C(=O)CC(c1cc(OC)c(OC)c(OC)c1)C2 (centres undefined)	none (no result: Lassa entry inh)
COC(=O)c1ccccc1NC(=O)Nc1ccc(Cl)cn1	none (no result: Lassa entry inh)
CCOc1ccc(-c2csc(NC(=O)C3CCCO3)n2)cc1 (centres undefined)	Marburg entry inh inconclusive, Shiga toxin inh 11, Cycloheximide cs 42
CN(C(=O)c1ccc(OC2CCN(S(=O)(=O)N(C)C)CC2)cc1)C1CCCCC1	Marburg entry inh inconclusive
CCc1cccc2c(-c3ccc(F)cc3)nc(SCC(=O)Nc3ccccc3)nc12	none (no result: Shiga toxin inh, Cycloheximide cs, AMA1-RON2 inh)
CCCNC(=S)Nc1cccc(C(F)(F)F)c1	none
COc1ccc(-c2nnc(COc3ccc4ccccc4c3)o2)cc1OC	Marburg entry inh inconclusive, Lassa entry inh 21µM
COc1ccc(NC(=O)c2cc(F)cc(F)c2)cc1Cl	Shiga toxin inh 82.0, Cycloheximide cs 27.4
Cc1ccc(Sc2c([N+](=O)[O-])c(=O)n(C)c3ccccc23)cc1	Cycloheximide cs 10.2 (no result: Marburg entry inh, Lassa entry inh)
CC(/C=N/N1CCN(Cc2ccccc2)CC1)=C\c1ccccc1	Cycloheximide cs 25, AMA1-RON2 inh 13µM
N/C(=N\OC(=O)c1ccc([N+](=O)[O-])cc1)c1cccnc1	Shiga toxin inh 116.6, Cycloheximide cs 13.8
O=C(CCSc1nccn1Cc1ccccc1)N1CCOCC1	Shiga toxin inh active, Cycloheximide cs 19
Cc1cc(C(F)(F)F)n(-c2nc(C(=O)NN)cs2)n1	none
O=C(Nc1cccc(Cl)c1)c1csc([C@H]2C[C@H](O)[C@@H](CO)O2)n1	none (no result: Marburg entry inh, Shiga toxin inh, Cycloheximide cs, Lassa entry inh)
CC1(c2nnnn2-c2ccc3c(c2)OCCO3)CCC(=O)N1C1CC1 (centres undefined)	none (no result: Marburg entry inh, Shiga toxin inh, Cycloheximide cs, Lassa entry inh)
O=C(Cc1ccccc1)c1ccc(O)cc1	none (no result: Shiga toxin inh, Cycloheximide cs)
CCOC(=O)N1C(=O)C2(CCCCC2)N(c2ccccc2Cl)C1=S	Lassa entry inh inconclusive
CC(C)OCCCn1c(=S)[nH]c2ccc(N3CCOCC3)cc2c1=O	Marburg entry inh inconclusive, Lassa entry inh 5.8µM
O=c1c(OC2OC(CO)C(O)C(O)C2O)c(-c2ccc(O)c(O)c2)oc2cc(O)cc(O)c12 (centres undefined)	Marburg entry inh 15µM
O=C(/C=C/c1ccco1)N/C(=C\c1ccccc1)C(=O)NCCc1nc2ccccc2[nH]1	Shiga toxin inh 37
Nc1cccc(-c2cn3cccnc3n2)c1	Lassa entry inh inconclusive
COc1ccccc1CN1CC(C(=O)NCCCc2ccc(F)cc2)CCC1=O (centres undefined)	none (no result: Marburg entry inh, Lassa entry inh)
COc1ccc(-n2cc(-c3ccccc3)nc2SC)cc1	Shiga toxin inh 65, Cycloheximide cs 47 (no result: Marburg entry inh, Lassa entry inh)
CC(C)n1cnc2cc(NC(=O)c3ccco3)ccc21	Shiga toxin inh 75, Cycloheximide cs 28, Lassa entry inh inconclusive
O=c1c2cc(N3CCOCC3)ccc2[nH]c(=S)n1CCCN1CCCCCC1	Marburg entry inh 18µM
NS(=O)(=O)c1cccc(NC(=O)CSc2ccccn2)c1	Cycloheximide cs 28.5
Cc1ccc(NC(=O)N/C=C/c2ccc(Cl)cc2)cc1	Marburg entry inh inconclusive
Cc1ccc(-c2nc(N)sc2-c2ccc(C)cc2)cc1	Marburg entry inh inconclusive
O=C(NCCN1CCCCC1)Nc1ccc(F)c(Cl)c1	none
CC(NC(=O)c1ccc2c(c1)sc1nc(-c3ccc(F)cc3)cn12)C12CC3CC(CC(C3)C1)C2 (centres undefined)	none (no result: Marburg entry inh, Shiga toxin inh, Cycloheximide cs, AMA1-RON2 inh)
CN(CCc1ccccc1)C(=O)c1ccc(NC(=O)Cc2cccc(NC(=O)C3CCN(C(=O)c4ccccc4)CC3)c2)cc1	none (no result: Shiga toxin inh, Cycloheximide cs, Lassa entry inh)
O=C(NCc1nc(-c2ccc(Cl)cc2)no1)c1ccco1	none
COc1ccc(OC)c(/C=C/C(=O)c2ccc(Cl)cc2)c1	none
Cc1ccc(C(=O)Cn2nnc3ccccc32)cc1C	Marburg entry inh inconclusive, Shiga toxin inh 140, Cycloheximide cs 69, Lassa entry inh inconclusive
COc1ccc(-c2ccc(CN3C(C(C)C)C(=O)N(Cc4cn(CCC5OCCO5)nn4)CCS3(=O)=O)cc2)cc1 (centres undefined)	none (no result: Marburg entry inh, Shiga toxin inh, Cycloheximide cs, Lassa entry inh)
CC/C(=N\NC(=O)Nc1ccccc1)c1c(O)n(Cc2ccccc2)c(=O)[nH]c1=O	Shiga toxin inh 105, Cycloheximide cs 35
